# The supplement of paper PMC8728848
# The full list was thinned out, with the strongest signals kept by preference.
# B1: ECL (Erythrina cristagalli), Q6YD91 (protein)
# chain: VETISFSFSEFEPGNNDLTLQGAAIITQSGVLQLTKINQNGMPAWDSTGRTLYTKPVHIWDMTTGTVASFETRFSFSIEQPYTRPLPADGLVFFMGPTKSKPAQGYGYLGVFNNSKQDNSYQTLAVEFDTFSNPWDPPQVPHIGIDVNSIRSIKTQPFQLDNGQVANVVIKYDASSKILLAVLVYPSSGAIYTIAEIVDVKQVLPEWVDVGLSGATGAQRDAAETHDVYSWSFHASLPETND
# Key:
# Test in all cases: glycan array binding signal (z-score within array); higher = stronger binding
# Conditions in all cases: glycan notation: IUPAC condensed, linker removed
# [1] = target: Gal(b1-4)GlcNAc(b1-3)Gal(b1-4)GlcNAc(b1-3)Gal(b1-4)GlcNAc(b1-3)Gal(b1-4)GlcNAc(b1-3)Gal(b1-4)GlcNAc(b1-2)Man(a1-3)[Gal(b1-4)GlcNAc(b1-3)Gal(b1-4)GlcNAc(b1-3)Gal(b1-4)GlcNAc(b1-3)Gal(b1-4)GlcNAc(b1-3)Gal(b1-4)GlcNAc(b1-2)Man(a1-6)]Man(b1-4)GlcNAc(b1-4)GlcNAc
# Procedure, shortened: (§1)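 The binding signal is a Z-score computed within each array. Data were drawn from 3228 arrays in the Consortium for Functional Glycomics database, restricted to those with a known protein sequence. Scores were averaged over arrays of the same protein sequence at different concentrations or buffers, and over linkers, and negative values can be taken as non-binding.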
# [2] = target: Gal(b1-4)GlcNAc(b1-3)Gal(b1-4)GlcNAc(b1-3)Gal(b1-4)GlcNAc(b1-3)Gal(b1-4)GlcNAc(b1-3)Gal(b1-4)GlcNAc(b1-2)[Gal(b1-4)GlcNAc(b1-3)Gal(b1-4)GlcNAc(b1-3)Gal(b1-4)GlcNAc(b1-3)Gal(b1-4)GlcNAc(b1-3)Gal(b1-4)GlcNAc(b1-6)]Man(a1-6)[Gal(b1-4)GlcNAc(b1-3)Gal(b1-4)GlcNAc(b1-3)Gal(b1-4)GlcNAc(b1-3)Gal(b1-4)GlcNAc(b1-3)Gal(b1-4)GlcNAc(b1-2)Man(a1-3)]Man(b1-4)GlcNAc(b1-4)[Fuc(a1-6)]GlcNAc
# Procedure, shortened: as §1
# [3] = target: Gal(b1-4)GlcNAc(b1-3)Gal(b1-4)GlcNAc(b1-3)Gal(b1-4)GlcNAc(b1-3)Gal(b1-4)GlcNAc(b1-3)Gal(b1-4)GlcNAc(b1-3)Gal(b1-4)GlcNAc(b1-2)Man(a1-3)[Gal(b1-4)GlcNAc(b1-3)Gal(b1-4)GlcNAc(b1-3)Gal(b1-4)GlcNAc(b1-3)Gal(b1-4)GlcNAc(b1-3)Gal(b1-4)GlcNAc(b1-3)Gal(b1-4)GlcNAc(b1-2)Man(a1-6)]Man(b1-4)GlcNAc(b1-4)GlcNAc
# Procedure, shortened: as §1
# [4] = target: Gal(b1-4)GlcNAc(b1-3)[Gal(b1-4)GlcNAc(b1-6)]Gal(b1-4)GlcNAc
# Procedure, shortened: as §1
# Gal3S(b1-3)GlcNAc = target: Gal3S(b1-3)GlcNAc
# Procedure, shortened: as §1
# Gal3S4S(b1-4)GlcNAc = target: Gal3S4S(b1-4)GlcNAc
# Procedure, shortened: as §1
# Gal4S(b1-4)GlcNAc = target: Gal4S(b1-4)GlcNAc
# Procedure, shortened: as §1
# [5] = target: GalNAc(b1-4)GlcNAc(b1-3)GalNAc(b1-4)GlcNAc
# Procedure, shortened: as §1
# Glc(b1-4)Glc = target: Glc(b1-4)Glc
# Procedure, shortened: as §1
# Glc(b1-6)Glc = target: Glc(b1-6)Glc
# Procedure, shortened: as §1
# [6] = target: GlcNAc(a1-4)Gal(b1-4)GlcNAc(b1-3)Gal(b1-4)GlcNAc
# Procedure, shortened: as §1
# [7] = target: GlcNAc(a1-6)Gal(b1-4)GlcNAc
# Procedure, shortened: as §1
# [8] = target: GlcNAc(b1-2)[GlcNAc(b1-4)]Man(a1-3)[GlcNAc(b1-4)][GlcNAc(b1-2)Man(a1-6)]Man(b1-4)GlcNAc(b1-4)GlcNAc
# Procedure, shortened: as §1
# [9] = target: GlcNAc(b1-3)Gal(b1-4)GlcNAc(b1-3)Gal(b1-4)GlcNAc(b1-3)Gal(b1-4)GlcNAc(b1-2)Man(a1-3)[GlcNAc(b1-3)Gal(b1-4)GlcNAc(b1-3)Gal(b1-4)GlcNAc(b1-3)Gal(b1-4)GlcNAc(b1-2)Man(a1-6)]Man(b1-4)GlcNAc(b1-4)[Fuc(a1-6)]GlcNAc
# Procedure, shortened: as §1
# GlcNAc(b1-3)GalNAc = target: GlcNAc(b1-3)GalNAc
# Procedure, shortened: as §1
# [10] = target: GlcNAc(b1-6)Gal(b1-4)GlcNAc
# Procedure, shortened: as §1
# [11] = target: Neu5Ac(a2-3)Gal(b1-3)GalNAc6S
# Procedure, shortened: as §1
# [12] = target: Neu5Ac(a2-3)Gal(b1-4)GlcNAc(b1-3)Gal(b1-4)GlcNAc(b1-3)[Neu5Ac(a2-3)Gal(b1-4)GlcNAc(b1-3)Gal(b1-4)GlcNAc(b1-6)]GalNAc
# Procedure, shortened: as §1
# [13] = target: Neu5Ac(a2-3)Gal(b1-4)[Fuc(a1-3)]GlcNAc(b1-3)Gal
# Procedure, shortened: as §1
# [14] = target: Neu5Ac(a2-3)Gal(b1-4)[Fuc(a1-3)]GlcNAc(b1-3)Gal(b1-4)[Fuc(a1-3)]GlcNAc(b1-3)Gal(b1-4)[Fuc(a1-3)]GlcNAc
# Procedure, shortened: as §1
# [15] = target: Neu5Ac(a2-3)Gal(b1-4)[Fuc(a1-3)]GlcNAc(b1-3)GalNAc
# Procedure, shortened: as §1
# [16] = target: Neu5Ac(a2-3)[GalNAc(b1-4)]Gal(b1-4)Glc
# Procedure, shortened: as §1
# Neu5Ac(a2-6)Gal = target: Neu5Ac(a2-6)Gal
# Procedure, shortened: as §1
# Neu5Ac(a2-6)GalNAc = target: Neu5Ac(a2-6)GalNAc
# Procedure, shortened: as §1
# [17] = target: Neu5Ac(a2-6)GalNAc(b1-4)GlcNAc
# Procedure, shortened: as §1
# Neu5Ac(b2-6)GalNAc = target: Neu5Ac(b2-6)GalNAc
# Procedure, shortened: as §1
binder,measurement,setting,value
B1,glycan array binding signal (z-score),[1],3.35
same,glycan array binding signal (z-score),[2],5.32
same,glycan array binding signal (z-score),[3],2.02
same,glycan array binding signal (z-score),[4],3.6
same,glycan array binding signal (z-score),Gal3S(b1-3)GlcNAc,-0.33
same,glycan array binding signal (z-score),Gal3S4S(b1-4)GlcNAc,-0.359
same,glycan array binding signal (z-score),Gal4S(b1-4)GlcNAc,-0.487
same,glycan array binding signal (z-score),[5],3.31
same,glycan array binding signal (z-score),Glc(b1-4)Glc,-0.25
same,glycan array binding signal (z-score),Glc(b1-6)Glc,-0.304
same,glycan array binding signal (z-score),[6],-0.028
same,glycan array binding signal (z-score),[7],-0.358
same,glycan array binding signal (z-score),[8],-0.235
same,glycan array binding signal (z-score),[9],0.001
same,glycan array binding signal (z-score),GlcNAc(b1-3)GalNAc,-0.196
same,glycan array binding signal (z-score),[10],-0.23
same,glycan array binding signal (z-score),[11],-0.378
same,glycan array binding signal (z-score),[12],-0.038
same,glycan array binding signal (z-score),[13],-0.424
same,glycan array binding signal (z-score),[14],-0.241
same,glycan array binding signal (z-score),[15],-0.17
same,glycan array binding signal (z-score),[16],-0.505
same,glycan array binding signal (z-score),Neu5Ac(a2-6)Gal,-0.186
same,glycan array binding signal (z-score),Neu5Ac(a2-6)GalNAc,-0.481
same,glycan array binding signal (z-score),[17],-0.3
same,glycan array binding signal (z-score),Neu5Ac(b2-6)GalNAc,-0.388
